Data as given in PubChem BioAssay (Tox21).
Records with an inconclusive call do not appear. Activity calls are given as the source filed them. Unless noted, calls follow the shape of the dose curve; as a rule, active = well fitted curve in the direction sought with a large enough effect in the repeat runs; inconclusive = weak or mixed curves; inactive = flat fitted curve, though single readings scatter.

Key:
[1] = qHTS assay to test for compound auto fluorescence at 535 nm (green) in HEK293 cells (AID 720680)
[2] = qHTS assay to test for compound auto fluorescence at 460 nm (blue) in HEK293 cell free culture (AID 720681)
Summary of the method: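 Test compounds were pinned into cell-free culture medium (DMEM with 10% FBS) and fluorescence was read directly at Ex/Em 405/460 nm. Signals were expressed as fluorescence equivalents of triamterene, with DMSO vehicle as control.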

[3] = qHTS assay to test for compound auto fluorescence at 535 nm (green) in HEK293 cell free culture (AID 720682)
Summary of the method: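 Cell-free medium (DMEM, 10% FBS) receives compound or DMSO by pintool. Plate read directly at Ex 485/Em 535 nm. Signal converted to fluorescein equivalency.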

[4] = qHTS assay to test for compound auto fluorescence at 590 nm (red) in HEK293 cell free culture (AID 720683)
Summary of the method: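 Tox21 10K library compounds were pinned into cell-free DMEM with 10% FBS and fluorescence was read at excitation 540 nm. Activity is expressed as Rose Bengal sodium equivalency.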

[5] = qHTS assay to test for compound auto fluorescence at 590 nm (red) in HepG2 cell free culture (AID 720684)
Summary of the method: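 Red fluorescence (540 nm excitation, 590 nm emission) was measured after compound transfer into cell-free MEM supplemented with 10% FBS. Values are equivalencies against Rose Bengal sodium.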

[6] = qHTS assay to test for compound auto fluorescence at 460 nm (blue) in HepG2 cell free culture (AID 720685)
Summary of the method: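 Compound (23 nL) or DMSO pinned into cell-free MEM with 10% FBS; blue fluorescence read at 405/460 nm excitation/emission, expressed as auto-fluorescence equivalency to triamterene.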

[7] = qHTS assay to test for compound auto fluorescence at 535 nm (green) in HepG2 cell free culture (AID 720686)
[8] = qHTS assay to test for compound auto fluorescence at 460 nm (blue) in HepG2 cells (AID 720687)
Summary of the method: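 Cells (2,000/well in MEM with 10% FBS) attached overnight at 37 C, then were exposed to compound or DMSO for 1 hr at 37 C, 5% CO2. Fluorescence read at Ex/Em 405/460 nm, expressed as triamterene-equivalent signal.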

[9] = target: Glucocorticoid receptor (Homo sapiens) (UniProt P04150); experiment: qHTS assay to identify small molecule agonists of the glucocorticoid receptor (GR) signaling pathway (AID 720691; active = well fitted activation curve with a large enough effect in the signal ratio in the repeat runs, not every such curve was filed as active; the % refers to the signal ratio)
Summary of the method: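 GR-bla HeLa cells carrying a GRE-driven beta-lactamase reporter, exposed to compounds for 18 h at 37 C. Reporter activation read as fluorescence after 2 h with LiveBLAzer B/G FRET substrate at room temperature.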
% is scaled to controls: 0 for no effect and ±100 for the full control effect.

Chain of Glucocorticoid receptor (Homo sapiens) (P04150 whole entry, looked up): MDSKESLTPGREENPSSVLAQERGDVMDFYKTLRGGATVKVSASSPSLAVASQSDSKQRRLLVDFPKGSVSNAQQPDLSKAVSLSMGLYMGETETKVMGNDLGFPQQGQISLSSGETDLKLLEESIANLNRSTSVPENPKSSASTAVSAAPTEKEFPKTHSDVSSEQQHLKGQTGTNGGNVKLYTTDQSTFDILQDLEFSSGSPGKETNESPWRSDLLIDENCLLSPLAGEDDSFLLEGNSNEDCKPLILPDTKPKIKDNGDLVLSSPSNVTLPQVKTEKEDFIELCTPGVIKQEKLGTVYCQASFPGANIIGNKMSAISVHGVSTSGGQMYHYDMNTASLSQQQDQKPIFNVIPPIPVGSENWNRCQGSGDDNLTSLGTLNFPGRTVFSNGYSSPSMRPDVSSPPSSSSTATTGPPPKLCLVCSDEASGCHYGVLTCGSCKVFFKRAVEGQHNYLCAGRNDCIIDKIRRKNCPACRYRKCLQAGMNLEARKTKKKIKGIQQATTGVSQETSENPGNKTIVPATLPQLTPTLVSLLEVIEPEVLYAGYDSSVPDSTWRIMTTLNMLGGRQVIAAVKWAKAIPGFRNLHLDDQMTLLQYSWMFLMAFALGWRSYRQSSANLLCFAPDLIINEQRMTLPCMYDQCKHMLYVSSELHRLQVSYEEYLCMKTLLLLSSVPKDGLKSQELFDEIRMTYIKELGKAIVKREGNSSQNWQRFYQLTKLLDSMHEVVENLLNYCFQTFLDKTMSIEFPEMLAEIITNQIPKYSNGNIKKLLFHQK

COC(=O)C1=C(C)NC(C)=C(C(=O)OC(C)C)C1c1cccc2nonc12 (configuration not stated)
inactive: fluorescence, % of fluorescein [1] -0.0539% [at 18.6 µM] | fluorescence, % of fluorescent control [2] 0.0173% [at 18.6 µM] | activity change [3] 0.0719% [at 18.6 µM] | fluorescence, % of fluorescent control [4] -0.0484% [at 18.6 µM] | fluorescence, % of Rose Bengal [5] -0.0514% [at 18.6 µM] | fluorescence, % of fluorescent control [6] -0.0347% [at 18.6 µM] | fluorescence, % of fluorescein control [7] -0.0109% [at 18.6 µM] | fluorescence, % of fluorescent control [8] 0.0339% [at 18.6 µM] | Potency [9]

C=CCCCCCCCCC(=O)OCC
inactive: outcome [1] | outcome [2] | outcome [3] | outcome [4] | outcome [5] | outcome [6] | outcome [7] | outcome [8]

Clc1cc(Cl)c(Cl)nc1Cl
inactive: outcome [1] | outcome [2] | outcome [3] | outcome [4] | outcome [5] | outcome [6] | outcome [7]

CC[N+](CC)(CC(=O)Nc1c(C)cccc1C)Cc1ccccc1 (tested in a mixture with another compound)
inactive: outcome [1] | outcome [2] | outcome [3] | outcome [4] | outcome [5] | outcome [6] | outcome [7] | outcome [8]

CN1[C@@H]2CC[C@H]1CC(OC(=O)C(O)c1ccccc1)C2 (some centres not stated)
inactive: outcome [1] | outcome [2] | outcome [3] | outcome [4] | outcome [5] | outcome [6] | outcome [7]

C=C(C)C(=O)OCCOCCOCCOCCOC(=O)C(=C)C
inactive: outcome [1] | outcome [2] | outcome [3] | outcome [4] | outcome [5] | outcome [6] | outcome [7]

CCNS(=O)(=O)c1ccc(C)cc1
inactive: outcome [1] | outcome [2] | outcome [3] | outcome [4] | outcome [5] | outcome [6] | outcome [7] | outcome [8] | Potency [9]

CC(C)CC(C)(N)C#N (configuration not stated)
inactive: outcome [1] | outcome [2] | outcome [3] | outcome [4] | outcome [5] | outcome [6] | outcome [7] | outcome [8] | Potency [9]

CCCCCCCC1CCCC1=O (configuration not stated)
inactive: outcome [1] | outcome [2] | outcome [3] | outcome [4] | outcome [5] | outcome [6] | outcome [7] | outcome [8]

CC(N)C12CC3CC(CC(C3)C1)C2 (configuration not stated)
inactive: outcome [1] | outcome [2] | outcome [3] | outcome [4] | outcome [5] | outcome [6] | outcome [7] | outcome [8] | Potency [9]

O=CN(CCO)CCO
inactive: outcome [1] | outcome [2] | outcome [3] | outcome [4] | outcome [5] | outcome [6] | outcome [7] | outcome [8] | Potency [9]

CC(C)(C)C(=O)Oc1ccc(S(=O)(=O)Nc2ccccc2C(=O)NCC(=O)O)cc1
inactive: outcome [1] | outcome [2] | outcome [3] | outcome [4] | outcome [5] | outcome [6] | outcome [7] | outcome [8]

CCCn1cc[n+](C)c1C
inactive: outcome [1] | outcome [2] | outcome [3] | outcome [4] | outcome [5] | outcome [6] | outcome [7] | outcome [8]

COc1ccccc1OCC1CNC(=O)O1 (configuration not stated)
inactive: outcome [1] | outcome [2] | outcome [3] | outcome [4] | outcome [5] | outcome [6] | outcome [7]

C=CC(=O)OCCCl
inactive: outcome [1] | outcome [2] | outcome [3] | outcome [4] | outcome [5] | outcome [6] | outcome [7]

CN1CCC(=C2c3ccccc3CCc3cccnc32)CC1
inactive: outcome [1] | outcome [2] | outcome [3] | outcome [4] | outcome [5] | outcome [6] | outcome [7] | outcome [8]

CCN(CC#N)c1cccc(C)c1
inactive: outcome [1] | outcome [2] | outcome [3] | outcome [4] | outcome [5] | outcome [6] | outcome [7] | outcome [8]

Nc1ccn([C@@H]2O[C@H](CO)[C@@H](O)C2O)c(=O)n1 (some centres not stated)
inactive: outcome [1] | outcome [2] | outcome [3] | outcome [4] | outcome [5] | outcome [6] | outcome [7] | outcome [8] | Potency [9]

Cc1ccc(C(=O)c2ccc(CC(=O)O)n2C)cc1
inactive: fluorescence, % of fluorescein [1] -0.0701% [at 18.6 µM] | fluorescence, % of fluorescent control [2] 0.0612% [at 18.6 µM] | activity change [3] -0.0078% [at 18.6 µM] | fluorescence, % of fluorescent control [4] 0.0035% [at 18.6 µM] | fluorescence, % of Rose Bengal [5] 0.0726% [at 18.6 µM] | fluorescence, % of fluorescent control [6] -0.117% [at 18.6 µM] | fluorescence, % of fluorescein control [7] -0.0798% [at 18.6 µM] | fluorescence, % of fluorescent control [8] -0.0013% [at 18.6 µM]

COc1cc(-c2ccc(=O)[nH]n2)ccc1OC(F)F
inactive: outcome [1] | outcome [2] | outcome [3] | outcome [4] | outcome [5] | outcome [6] | outcome [7] | outcome [8]

CCN[C@@H]1C[C@H](N)[C@@H](OC2OC(CN)=CCC2N)[C@H](O)[C@H]1O[C@H]1OC[C@](C)(O)[C@H](NC)[C@H]1O (some centres not stated)
inactive: outcome [1] | outcome [2] | outcome [3] | outcome [4] | outcome [5] | outcome [6] | outcome [7] | outcome [8]

O=S(=O)(O)c1cccc(S(=O)(=O)O)c1
inactive: outcome [1] | outcome [2] | outcome [3] | outcome [4] | outcome [5] | outcome [6] | outcome [7] | outcome [8]

NO
inactive: outcome [1] | outcome [2] | outcome [3] | outcome [4] | outcome [5] | outcome [6] | outcome [7] | outcome [8]

CCN(Cc1ccccc1)c1ccccc1
inactive: outcome [1] | outcome [2] | outcome [3] | outcome [4] | outcome [5] | outcome [6] | outcome [7] | outcome [8]

CC(C)C[C@@H](N)C(=O)O
inactive: outcome [1] | outcome [2] | outcome [3] | outcome [4] | outcome [5] | outcome [6] | outcome [7] | outcome [8] | Potency [9]
